Reference: PubChem BioAssay (NCATS)
Records with an inconclusive call do not appear. The source made the active and inactive calls. Unless noted, the call rests on the fitted dose curve; in most records, active means well fitted cell-killing curve with a large enough effect; inconclusive means small, poorly fitted or top-dose-only effect; inactive means flat fitted curve, though single readings scatter.

What was measured:
[1] = Cell Viability - LYMP2-025 (AID 976); further: series mostly up to about 92 µM
Method in brief: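 Human lymphoblastoid LYMP2-025 cells (2500/well) were pre-incubated 5 hr at 37 C, then treated with compounds for 24 hr at 37 C in complete medium. Viability was read as intracellular ATP by CellTiter-Glo luminescence; AC50 from Hill fits.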

[2] = Cell Viability - LYMP2-002 (AID 977); further: series mostly up to about 92 µM
Method in brief: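 Luminescent ATP readout (CellTiter-Glo, 30 min room temperature) after 24 h compound exposure at 37 C of a human lymphoblastoid line, 2500 cells/well. AC50 values derived by standard Hill fitting of qHTS concentration-response data.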

[3] = Cell Viability - LYMP2-006 (AID 978); further: series mostly up to about 92 µM; nearly all actives have a fitted effect of over 60% in size
Method in brief: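 Cells are seeded at 2500 per well and rested 5 hr at 37 C. Compounds are added across a concentration series for 24 hr at 37 C, after which ATP is quantified by luciferase luminescence.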

[4] = Cell Viability - LYMP2-007 (AID 979);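 further: cells exposed to compound for 24 h before reading; nearly all actives have a fitted effect of over 60% in size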
Method in brief: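 Human lymphoblastoid cells (2500/well) were plated in complete medium, incubated 5 hr at 37 C, then exposed to compounds for 24 hr at 37 C. Intracellular ATP was read by CellTiter-Glo luminescence after 30 min at room temperature; AC50 from Hill fits.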

[5] = Cell Viability - LYMP2-008 (AID 980); further: nearly all actives have a fitted effect of over 60% in size
Method in brief: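 Human lymphoblastoid cells (2500/well) were plated, held 5 hr at 37 C, then exposed to compounds for 24 hr at 37 C in complete medium. Intracellular ATP was read by CellTiter-Glo luminescence; AC50 from Hill-fitted concentration-response.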

[6] = Cell Viability - LYMP2-010 (AID 981); further: nearly all actives have a fitted effect of over 55% in size
Method in brief: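 Human lymphoblastoid LYMP2-010 cells (2500/well) were preincubated 5 hr at 37 C, then exposed to compounds for 24 hr at 37 C in complete medium. Intracellular ATP was measured by CellTiter-Glo luminescence after 30 min at room temperature; AC50 from Hill-fitted concentration-response.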

[7] = Cell Viability - LYMP2-012 (AID 982);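 further: cellular ATP by luciferase luminescence where a drop means cytotoxicity; cells exposed to compound for one day before reading; nearly all actives have a fitted effect of over 55% in size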
[8] = Cell Viability - LYMP2-014 (AID 983); further: series mostly up to about 92 µM; nearly all actives have a fitted effect of over 50% in size
Method in brief: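 Human lymphoblastoid cells (2500/well) were pre-incubated 5 hr at 37 C, then exposed to compounds in complete medium for 24 hr at 37 C. Intracellular ATP was read by CellTiter-Glo luminescence after 30 min at room temperature; AC50 from Hill fits.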

[9] = Cell Viability - LYMP2-016 (AID 984); further: nearly all actives have a fitted effect of over 55% in size
Method in brief: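 Cells were seeded at 2500 per well and rested 5 hr before a 24 hr compound exposure at 37 C. Viability was then gauged as cellular ATP by luciferase luminescence, with AC50 values fitted to the Hill equation.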

[10] = Cell Viability - LYMP2-018 (AID 985); further: nearly all actives have a fitted effect of over 50% in size
Method in brief: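 Human lymphoblastoid cells (2500/well) were pre-incubated 5 hr at 37 C, then exposed to compounds for 24 hr at 37 C in complete medium. Viability was read as intracellular ATP by CellTiter-Glo luminescence; AC50 values came from Hill-equation fits.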

[11] = Cell Viability - LYMP2-020 (AID 986); further: series mostly up to about 92 µM; nearly all actives have a fitted effect of over 55% in size
Method in brief: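 Human lymphoblastoid cells, 2500/well, were pre-incubated 5 hr at 37 C, then exposed to compounds for 24 hr at 37 C in complete medium. Intracellular ATP was read by CellTiter-Glo luminescence, and AC50 was derived by Hill fitting of concentration-response data.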

[12] = Cell Viability - LYMP2-022 (AID 987); further: nearly all actives have a fitted effect of over 55% in size
Method in brief: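 Human lymphoblastoid cells, 2500/well, preincubated 5 hr at 37 C, then exposed to compounds over a concentration range for 24 hr at 37 C in complete medium. Viability read as intracellular ATP by CellTiter-Glo luminescence after 30 min at room temperature; AC50 from Hill fits.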

[13] = Cell Viability - LYMP2-024 (AID 988); further: nearly all actives have a fitted effect of over 60% in size
Method in brief: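 Human lymphoblastoid cells (2500/well) in complete medium were preincubated 5 hr at 37 C, then exposed to compounds for 24 hr at 37 C. Intracellular ATP was read by CellTiter-Glo luminescence; AC50 from Hill-equation fits of concentration-response data.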

[14] = Cell Viability - LYMP2-026 (AID 989); further: nearly all actives have a fitted effect of over 50% in size
Method in brief: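 Human lymphoblastoid cells (2500/well) in complete medium were preincubated 5 hr at 37 C, then exposed to compounds for 24 hr at 37 C. Cellular ATP was read by CellTiter-Glo luminescence; AC50 from Hill-equation fits of concentration-response data.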

[15] = Cell Viability - LYMP1-002 - Assay at 24 hr (AID 993)
Method in brief: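 Human lymphoblastoid LYMP1-002 cells, 2500/well in complete medium, were treated with compounds for 24 h at 37 C; intracellular ATP was read by CellTiter-Glo luminescence. AC50 values came from Hill-equation fits of qHTS concentration-response data.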

[16] = Cell Viability - LYMP1-002 - Assay at 40 hr (AID 994); further: nearly all actives have a fitted effect of over 60% in size
Method in brief: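 Human lymphoblastoid cells, 2500/well in complete medium, were preincubated 5 hr at 37 C, then exposed to compounds for 40 hr at 37 C. Intracellular ATP was read by CellTiter-Glo luminescence after 30 min at room temperature; AC50 from Hill-equation fits.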

[17] = qHTS Assay for Identification of Small Molecule Inducers of Hypoxia Response (AID 2120; active means well fitted curve in the direction sought with a large enough effect in the signal ratio, with a control signal flat, not every such curve was filed as active; the % refers to the signal ratio)
Method in brief: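 HRE-beta-lactamase reporter in CellSensor HRE-bla ME-180 cells, 2500 cells/well in Opti-MEM with 0.5% dialyzed FBS; compounds tested as titration series, 17 h at 37 degrees C. CCF4 substrate 2.5 h at room temperature; AC50 from 460/530 nm ratio.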

[18] = biological target: Estrogen receptor (Homo sapiens) (UniProt P03372); assay: qHTS assay for small molecule antagonists of estrogen receptor alpha signaling (AID 588513; active means well fitted curve in the direction sought with a large enough effect in the signal ratio, with a control signal flat, not every such curve was filed as active; the % refers to the signal ratio)
Estrogen receptor (Homo sapiens), sequence (P03372 whole entry, looked up): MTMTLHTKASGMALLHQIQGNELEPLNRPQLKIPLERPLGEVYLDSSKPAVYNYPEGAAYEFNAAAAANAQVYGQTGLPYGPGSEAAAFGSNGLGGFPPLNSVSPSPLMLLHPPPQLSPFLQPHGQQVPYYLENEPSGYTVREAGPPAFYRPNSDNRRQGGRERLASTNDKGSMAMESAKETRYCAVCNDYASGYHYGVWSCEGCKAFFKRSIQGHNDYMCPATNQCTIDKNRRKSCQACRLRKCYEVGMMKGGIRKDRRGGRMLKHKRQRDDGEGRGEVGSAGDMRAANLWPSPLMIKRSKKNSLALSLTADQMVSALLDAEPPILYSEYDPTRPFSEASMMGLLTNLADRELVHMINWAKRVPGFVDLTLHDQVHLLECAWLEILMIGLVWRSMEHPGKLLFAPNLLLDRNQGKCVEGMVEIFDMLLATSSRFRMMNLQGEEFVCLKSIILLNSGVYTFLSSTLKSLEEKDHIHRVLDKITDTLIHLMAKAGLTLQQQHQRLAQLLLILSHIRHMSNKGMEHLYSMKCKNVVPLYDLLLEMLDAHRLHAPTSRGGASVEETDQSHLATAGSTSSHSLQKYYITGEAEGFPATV
Method in brief: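 Fluorescence from CCF4 substrate after 2 h at room temperature gave reporter activity; cells had been exposed to compound and 0.5nM 17-beta-estradiol for 18 h at 37 C. Hill-equation fitting yielded IC50 and maximal response.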

[19] = biological target: Estrogen receptor (Homo sapiens) (UniProt P03372); assay: qHTS assay for small molecule agonists of estrogen receptor alpha signaling (AID 588514; calls by dose curve; further: nearly all actives have a fitted effect of over 70% in size)
Method in brief: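 ER-alpha-UAS-bla GripTite HEK 293 cells in medium with 2% charcoal/dextran-treated FBS were treated with compound titrations at 37 C for 18 hrs; beta-lactamase reporter read by CCF4 fluorescence after 2 hrs at RT.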

Measured: Potency

CC(=O)c1cccc([N+](=O)[O-])c1
inactive: [1] | [2] | [3] | [4] | [5] | [6] | [7] | [8] | [9] | [10] | [11] | [12] | [13] | [14] | [15] | [16] | [17] | [18] | [19]

CC(C)=CCC/C(C)=C/C=O
inactive: [1] | [2] | [3] | [4] | [5] | [6] | [7] | [8] | [9] | [10] | [11] | [12] | [13] | [14] | [16] | [17] | [18] | [19]

COc1ccc(N)c(OC)c1
inactive: [1] | [2] | [3] | [4] | [5] | [6] | [7] | [8] | [9] | [11] | [12] | [13] | [14] | [15] | [16] | [17] | [18] | [19]

Fc1ccccc1
inactive: [1] | [2] | [3] | [4] | [5] | [6] | [7] | [8] | [9] | [10] | [11] | [12] | [13] | [14] | [15] | [16] | [17] | [18] | [19]

C=CCOC(=O)CCCCCCCC
inactive: [1] | [2] | [3] | [4] | [5] | [6] | [7] | [8] | [9] | [10] | [11] | [12] | [13] | [14] | [15] | [16] | [17] | [18] | [19]

FB(F)F
inactive: [1] | [2] | [3] | [4] | [5] | [6] | [7] | [8] | [9] | [10] | [11] | [12] | [13] | [14] | [15] | [16] | [17] | [18] | [19]

NC(=O)CCCCC(N)=O
inactive: [1] | [2] | [3] | [4] | [5] | [6] | [7] | [8] | [9] | [11] | [12] | [13] | [14] | [15] | [16] | [17] | [18] | [19]

Cc1cc(C)c(N)cc1C
inactive: [1] | [2] | [3] | [4] | [5] | [6] | [7] | [8] | [9] | [10] | [11] | [12] | [13] | [14] | [15] | [16] | [17] | [18] | [19]

CC(=O)OC(C)C
inactive: [1] | [2] | [3] | [4] | [5] | [6] | [7] | [8] | [9] | [10] | [11] | [12] | [13] | [14] | [16] | [17] | [18] | [19]

COc1ccc(N)c(C)c1
inactive: [1] | [2] | [3] | [4] | [5] | [6] | [7] | [8] | [9] | [10] | [11] | [12] | [13] | [14] | [15] | [16] | [17] | [18] | [19]

CCCCC(CC)COC(=O)CCCCC(=O)OCC(CC)CCCC (centres undefined)
inactive: [1] | [2] | [3] | [4] | [5] | [6] | [7] | [8] | [9] | [10] | [11] | [12] | [13] | [14] | [15] | [16] | [17] | [18] | [19]

O=[N+]([O-])c1ccc2nc[nH]c2c1
inactive: [1] | [2] | [3] | [4] | [5] | [6] | [7] | [8] | [9] | [10] | [11] | [12] | [13] | [15] | [16] | [17] | [18] | [19]

Nc1nc2ccccc2[nH]1
inactive: [1] | [2] | [3] | [4] | [5] | [6] | [7] | [8] | [9] | [11] | [12] | [13] | [14] | [15] | [16] | [17] | [18] | [19]

O=P(O)(OCc1ccccc1)OCc1ccccc1
inactive: [1] | [2] | [3] | [4] | [5] | [6] | [7] | [8] | [9] | [10] | [11] | [12] | [13] | [14] | [16] | [17] | [18] | [19]
